# From PubChem BioAssay (NCI)
# Compounds without any hit were thinned out: in the full panel of roughly 83,000, 20% have a hit.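 Percent growth is the endpoint: 0 to 100 indicates growth inhibition (40 means 60% inhibition), 0 means no net growth, and negative values indicate cell death.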 A number with no mark means an inactive call. Activity calls are given as the source filed them. How the source made its calls: active means growth percent below 10; inactive means the rest.
# Key:
# Test in all cases: NCI-60 one-dose screen, 48 h (100 = growth as untreated, 0 = no growth, -100 = all killed)
# SK-MEL-2 melanoma = details: 10 µM unless noted
# EKVX NSCLC = details: 10 µM unless noted
# SN12C renal = details: 10 µM unless noted
# UO-31 renal = details: 10 µM unless noted
# TK-10 renal = details: 10 µM unless noted
# ACHN renal = details: 10 µM unless noted
# CAKI-1 renal = details: 10 µM unless noted
# A498 renal = details: 10 µM unless noted
# CCRF-CEM leukemia = details: 10 µM unless noted
# MOLT-4 leukemia = details: 10 µM unless noted
# SR leukemia = details: 10 µM unless noted
# RPMI-8226 leukemia = details: 10 µM unless noted
# OVCAR-8 ovarian = details: 10 µM unless noted
# OVCAR-5 ovarian = details: 10 µM unless noted
# OVCAR-4 ovarian = details: 10 µM
# IGROV1 ovarian = details: 10 µM unless noted
# OVCAR-3 ovarian = details: 10 µM unless noted
# HS 578T breast = details: 10 µM unless noted
# NCI/ADR-RES ovarian = details: 10 µM unless noted
# SK-OV-3 ovarian = details: 10 µM unless noted
Structure (SMILES),growth (SK-MEL-2 melanoma),growth (EKVX NSCLC),growth (SN12C renal),growth (UO-31 renal),growth (TK-10 renal),growth (ACHN renal),growth (CAKI-1 renal),growth (A498 renal),growth (CCRF-CEM leukemia),growth (MOLT-4 leukemia),growth (SR leukemia),growth (RPMI-8226 leukemia),growth (OVCAR-8 ovarian),growth (OVCAR-5 ovarian),growth (OVCAR-4 ovarian),growth (IGROV1 ovarian),growth (OVCAR-3 ovarian),growth (HS 578T breast),growth (NCI/ADR-RES ovarian),growth (SK-OV-3 ovarian)
CNC(=O)c1cc(Oc2ccc3nc(NC(=O)c4ccc5ncccc5c4)sc3c2)ccn1,86.2%,87.5%,92.6%,77%,90.5%,102%,89.9%,88.3%,91%,94.2%,88.8%,71.9%,100%,106%,87.4%,93.3%,98.9%,108%,88.8%,
O=C(N/N=C1\c2ccccc2-c2cccc(C(=O)O)c21)c1ccc(O)cc1,102%,97.2%,91.1%,80.4%,98.1%,99.5%,86.9%,73.1%,89.9%,99.8%,110%,94.2%,97.4%,102%,,97.6%,96.6%,82%,99.8%,101%
Cc1ccc(NC(=S)/N=c2/n(-c3ccccc3)nc3n2CCN3C2=NCCN2)cc1,109%,113%,100%,92.4%,97.5%,106%,86%,81.2%,102%,98.8%,112%,104%,105%,98.2%,,120%,129%,111%,112%,114%
C=C(C)[C@@H]1CC[C@]2(C(=O)O)CC[C@]3(C)[C@H](CC[C@@H]4[C@@]5(C)C/C(=C/c6ccco6)C(=O)C(C)(C)[C@@H]5CC[C@]43C)[C@@H]12,-76% [100 µM] (active),-63% [100 µM] (active),-70.6% [100 µM] (active),-95.4% [100 µM] (active),-58.5% [100 µM] (active),-89.8% [100 µM] (active),-69.6% [100 µM] (active),-58.5% [100 µM] (active),3.44% [100 µM] (active),-8.01% [100 µM] (active),31.9% [100 µM],2.97% [100 µM] (active),-17.6% [100 µM] (active),-44.4% [100 µM] (active),,-63.2% [100 µM] (active),-59.1% [100 µM] (active),-1.95% [100 µM] (active),-43.8% [100 µM] (active),-54.2% [100 µM] (active)
COc1ccc2c(c1)c(-c1noc(C(=O)c3cn(C)c4ncc(Br)cc34)n1)cn2C,97.4%,75.4%,77.6%,70.5%,21.8%,39.8%,68.9%,48.5%,56.9%,77.2%,64%,62.2%,74.4%,80.4%,42.9%,54.3%,30.5%,27.8%,59.7%,
Cc1ccccc1-n1nnc(C(=O)Nc2nc3ccc(F)cc3s2)c1C,65.3%,64.9%,68.6%,58%,71.4%,64.7%,49.6%,31.4%,66.5%,43.7%,55.9%,45%,73.2%,82.2%,10.6%,75.7%,57.9%,73.6%,60.7%,
